Compound activity (PubChem BioAssay)
NPR1 activator – GC-A (human) enzyme activation; P16066; HEK293 GC-A cells, cGMP TR-FRET, EC30 ANP; 0% at EC30 ANP, 100% saturating ANP; activation, % at 10 µM; 370,000 tested, 0.14% active; in the data active means activation above about 40%
aDG glyco act – alpha-DG glycosylation activation | Pro5-aDG cells, alpha-DG glycosylation AlphaScreen (IIH6); 0% Pro5, 100% B10-LARGE cell signal | activation, % at 10 µM | 360,000 tested, 0.22% active | AID 624168;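 active means activation of at least 8% versus controls, or a plate z-score of at least 8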;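 further: Pro5 are CHO cells carrying HIG-tagged alpha-DG that lacks glycosylation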
FAS TE block – blocks the thioesterase domain of human fatty acid synthase; P49327; recombinant FAS-TE, OMFH fluorogenic substrate, fluorescence endpoint; inhibition, % at 15 µM; 360,000 tested, 0.67% active; AID 602261;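 active means compounds whose normalised, plate-corrected inhibition of enzyme fluorescence in the single-dose primary screen is 50% or more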;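 further: 0% = DMSO with enzyme and 100% = substrate without enzyme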
GC-B act – GC-B (human) receptor activation | AID 1920062 | activation, % at 10 µM | 370,000 tested, 0.11% active | HEK293-GC-B cells, CNP EC30, cGMP TR-FRET; 0% at EC30 CNP, 100% saturating CNP | P20594;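 active means activation at 10 µM reaching about 35% in either raw or pattern-adjusted values, limit read from the data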
FAS-TE inh conf – confirmation of human fatty acid synthase thioesterase inhibitors; shares compounds with FAS TE block; recombinant FAS-TE, OMFH fluorogenic substrate, fluorescence; inhibition, % at 15 µM; 2,300 tested, 45% active; AID 624325;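 active means compounds inhibiting the enzyme by at least 50% at 15 µM in any one of the replicates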;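 further: 0% = enzyme with DMSO only and 100% = wells lacking enzyme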
* = called active by the depositor; . = no result shown. Shown are actives, neighbours in structure and some others; about 1.1% of the full set was active somewhere.

SMILES	NPR1 activator	aDG glyco act	FAS TE block	GC-B act	FAS-TE inh conf
Cn1cc(CNC(=O)COc2ccc(Cl)cc2Cl)cn1	3	0	-7	1	.
CCN1C(=O)[C@H]2[C@@H](c3ccc(-c4ccc5c(c4)OCO5)cc3)N[C@@](Cc3ccccc3)(C(=O)OC)[C@H]2C1=O	-2	0	67*	-5	32
COC(=O)[C@H](C)NC(=O)C(Cc1ccc2c(c1)OCO2)NC(C)=O (stereo partly drawn)	3	.	.	-3	.
CSC(=Nc1ccccc1)N=C(SCc1ccccc1)N(C)C	-18	0	84*	-6	90*
COC(=O)[C@]1(CNC(=O)C(F)(F)F)CC(=O)N(C)[C@@H]1c1ccccc1	4	.	.	-1	.
Cc1cc(C)cc(NC(=S)N=Nc2c(O)n(C)c3ccc(S(=O)(=O)N4CCOCC4)cc23)c1	-7	0	61*	2	6
COc1ccc(-c2cc(-c3ccc(O)cc3)nc(N)c2C#N)cc1	35	0	57*	10	34
COc1cccc(NC(=O)c2cc([N+](=O)[O-])ccc2NC(=O)CNCC2CCCO2)c1 (stereo not drawn)	-2	-1	52*	1	57*
Nc1c(Cl)cc(-c2csc(N3CCCC3c3nc4cc(Cl)c(N5CCCCC5)cc4n3CCOCCO)n2)cc1Cl (stereo not drawn)	-2	0	70*	3	18
CCC[C@H]1[C@@H](NC(=O)C2CCC2)CC[C@@]23CCCN2C(=O)CCC[C@@H]13	-6	.	.	-3	.
Cc1ccc(S(=O)(=O)N(C(=O)c2ccncc2)c2ccc(OC(=O)c3ccncc3)c3ccccc23)cc1	-29	0	57*	-9	5
CCc1ccccc1NC(=O)C1CCC(=O)N(c2ccc(OC)cc2)C1c1ccc(OC)cc1 (stereo not drawn)	-3	.	.	2	.
C/C=C/C=C/C(=O)OC(C)C(=O)Nc1cc([N+](=O)[O-])ccc1OC (stereo not drawn)	7	0	73*	-2	60*
O=C(O)c1cc(NN=Nc2ccc(Br)cc2)cc([N+](=O)[O-])c1	43*	0	69*	-10	75*
O=[N+]([O-])c1cc(C=NN2CCN(Cc3ccccc3Cl)CC2)ccc1Cl	4	.	.	0	.
CCCN(CC(=O)Nc1ccc(F)c(F)c1F)C(=O)c1cc([N+](=O)[O-])ccc1N1CCOCC1	-5	0	54*	2	52*
CCCC[C@H]1C2CC(OC(=O)Nc3cccc(C#N)c3)C(C2)[C@H]2CCCCN21 (stereo partly drawn)	-1	.	.	0	.
COc1ccc(/C=C(\NC(=O)c2ccc(C)cc2)C(=O)NCCCn2ccnc2)cc1	-2	0	-3	2	.
CC(C)(C)c1ccc(C(=O)N/C(=C\c2cccc([N+](=O)[O-])c2)C(=O)Nc2cccc(C(=O)O)c2)cc1	0	0	83*	5	88*
Cc1csc(NC(=O)c2cc3c(s2)-c2ccccc2OC3)n1	-3	0	-5	-16	.
O=C(CN1CCCCCC1)Nc1cccc([N+](=O)[O-])c1	0	1	-4	-3	.
C=CCn1c(SCc2cc([N+](=O)[O-])cc3c2OCOC3)nc2cc(C(=O)O)ccc2c1=O	-2	0	83*	-6	77*
C[C@H](NC(=O)c1nc[nH]c1C(=O)N[C@@H](CCCCNC(=O)OC(C)(C)C)C(=O)OC(C)(C)C)C(=O)OC(C)(C)C	7	0	73*	14	62*
Cc1ccc(-c2csc(NC(=O)COc3ccc(N(C)S(=O)(=O)c4ccc(C)cc4)cc3)n2)cc1	2	0	27	4	.
CC(C)Oc1cccc(-c2n[nH]c(=S)n2N=Cc2ccc(OCc3ccccc3)cc2)c1	1	.	.	-8	.
SMILES	NPR1 activator	aDG glyco act	FAS TE block	GC-B act	FAS-TE inh conf
COc1ccc(CCN(C)C(=O)c2cc(-c3ccccc3)nc3ccccc23)cc1OC	0	0	3	4	.
COc1ccc(-n2cc(C(=O)Nc3cc([N+](=O)[O-])ccc3OC)c3ccccc3c2=O)cc1	1	0	55*	-1	20
CCCN1C(=O)c2[nH]nc(-c3ccccc3)c2C1c1ccc(C)cc1 (stereo not drawn)	-14	.	.	-16	.
Nn1c(SCC(=O)Nc2nccs2)nnc1-c1cc(-c2ccccc2)n[nH]1	0	.	.	0	.
CCOC(=O)c1c(-c2ccccc2)csc1NC(=O)c1ccc(S(=O)(=O)N2CC(C)OC(C)C2)cc1 (stereo not drawn)	2	0	16	0	.
COc1cccc(NC(=O)CN2C(=O)CSc3ccc(S(=O)(=O)N4CCC(C)CC4)cc32)c1	-2	4	65*	-3	72*
CCc1cccc2c(C(C)c3ccccc3O)c[nH]c12 (stereo not drawn)	-4	.	.	-6	.
Nc1ccc2nn(-c3ccccc3)nc2c1	9	5.9*	1	3	.
CCc1cccc(NC(=O)COC(=O)c2cc([N+](=O)[O-])ccc2N2CCOCC2)c1	0	0	87*	4	89*
C=CCNC(=S)N/N=C(\C)c1cccc(OC)c1	3	3	-3	1	.
N#Cc1cccc(CNCC(=O)N2CCC3(CC2)OCCO3)c1	-2	.	.	-5	.
O=C(Nc1ccc(C(=O)O)cc1)/C(=C\c1ccc([N+](=O)[O-])cc1)NC(=O)c1ccc(Br)cc1	3	0	82*	0	91*
CCCC1CCC2(CC1)CCC2OC(=S)Nc1cccc(C(F)(F)F)c1 (stereo not drawn)	1	.	.	1	.
CC(=O)Oc1ccc(N(C(C)=O)S(=O)(=O)c2ccccc2)c2ccccc12	1	6	-1	-3	.
COc1ccc(-c2cccc(-c3nc4ccc(Cl)cn4c3NC3CCCCC3)c2)cc1	43*	0	29	50*	.
COc1ccc(C)cc1S(=O)(=O)N(CC(=O)Nc1cccc([N+](=O)[O-])c1)c1cc(C)cc(C)c1	-7	0	17	0	.
CCCCCCCCCCCCN1[C@@H](CC(=O)O)c2cc(F)ccc2S1(=O)=O	4	0	59*	1	75*
Cc1cc(C)cc(NC(=O)C(Sc2nnc(C)c(=O)[nH]2)c2ccccc2)c1 (stereo not drawn)	-1	1	-3	-4	.
